# Measurements from the supplement of paper PMC8728848.
# Many of the other results were omitted from the sample, so the strongest signals are more common in it than they were.
# B1: SynCAM (Mus musculus) (protein)
# chain: MASAVLPSGSQCAAAAAVAAAAAPPGLRLRLLLLLLSAAALIPTGDGQNLFTKDVTVIEGEVATISCQVNKSDDSVIQLLNPNRQTIYFRDFRPLKDSRFQLLNFSSSELKVSLTNVSISDEGRYFCQLYTDPPQESYTTITVLVPPRNLMIDIQKDTAVEGEEIEVNCTAMASKPATTIRWFKGNKELKGKSEVEEWSDMYTVTSQLMLKVHKEDDGVPVICQVEHPAVTGNLQTQRYLEVQYKPQVHIQMTYPLQGLTREGDAFELTCEAIGKPQPVMVTWVRVDDEMPQHAVLSGPNLFINNLNKTDNGTYRCEASNIVGKAHSDYMLYVYDPPTTIPPP
# How the values were obtained:
# Assay in all cases: glycan array binding signal (z-score within array); higher = stronger binding
# Conditions in all cases: glycan notation: IUPAC condensed, linker removed
# [1] = biological target: Fuc(a1-2)Gal(b1-3)GalNAc(b1-3)Gal
# Summary of the method: (§1)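 Glycan array data came from 3228 arrays in the Consortium for Functional Glycomics database, and only arrays with an available protein sequence were kept. Glycan names were put into IUPAC-condensed notation, and columns mapping to the same glycan were averaged. The binding signal is a within-array Z-score, averaged across arrays of one protein sequence run at different concentrations or buffers and across linkers. A negative Z-score can be read as non-binding.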
# [2] = biological target: Fuc(a1-2)Gal(b1-3)GlcNAc(b1-3)GalNAc
# Summary of the method: as §1
# [3] = biological target: Fuc(a1-2)Gal(b1-4)GlcNAc(b1-3)Gal(b1-4)GlcNAc(b1-2)Man(a1-3)[Fuc(a1-2)Gal(b1-4)GlcNAc(b1-3)Gal(b1-4)GlcNAc(b1-2)Man(a1-6)]Man(b1-4)GlcNAc(b1-4)GlcNAc
# Summary of the method: as §1
# [4] = biological target: Fuc(a1-2)Gal(b1-4)GlcNAc(b1-3)[Fuc(a1-3)[Gal(b1-4)]GlcNAc(b1-6)]Gal(b1-4)Glc
# Summary of the method: as §1
# [5] = biological target: Fuc(a1-2)[Gal(a1-3)]Gal(b1-4)Glc
# Summary of the method: as §1
# [6] = biological target: Fuc(a1-2)[Gal(a1-3)]Gal(b1-4)GlcNAc
# Summary of the method: as §1
# [7] = biological target: Fuc(a1-2)[GalNAc(a1-3)]Gal(b1-4)GlcNAc(b1-6)GalNAc
# Summary of the method: as §1
# [8] = biological target: Fuc(a1-2)[GalNAc(b1-3)]Gal
# Summary of the method: as §1
# [9] = biological target: Fuc(a1-3)[GalNAc(b1-4)]GlcNAc
# Summary of the method: as §1
# Gal(a1-6)Glc = biological target: Gal(a1-6)Glc
# Summary of the method: as §1
# Gal(b1-2)Gal = biological target: Gal(b1-2)Gal
# Summary of the method: as §1
# [10] = biological target: Gal(b1-3)GlcNAc(b1-3)Gal(b1-4)Glc
# Summary of the method: as §1
# [11] = biological target: Gal(b1-3)GlcNAc(b1-3)Gal(b1-4)GlcNAc(b1-3)Gal(b1-4)GlcNAc(b1-2)[Gal(b1-3)GlcNAc(b1-3)Gal(b1-4)GlcNAc(b1-3)Gal(b1-4)GlcNAc(b1-6)]Man(a1-6)[Gal(b1-3)GlcNAc(b1-3)Gal(b1-4)GlcNAc(b1-3)Gal(b1-4)GlcNAc(b1-2)Man(a1-3)]Man(b1-4)GlcNAc(b1-4)[Fuc(a1-6)]GlcNAc
# Summary of the method: as §1
# [12] = biological target: Gal(b1-3)GlcNAc(b1-3)Gal(b1-4)[Fuc(a1-3)]GlcNAc
# Summary of the method: as §1
# [13] = biological target: Gal(b1-3)GlcNAc(b1-3)GalNAc
# Summary of the method: as §1
# [14] = biological target: Gal(b1-3)[Neu5Ac(a2-6)]GalNAc
# Summary of the method: as §1
# [15] = biological target: Gal(b1-3)[Neu5Ac(b2-6)]GalNAc
# Summary of the method: as §1
# [16] = biological target: Gal(b1-4)GlcNAc(b1-2)Man(a1-3)Man(b1-4)GlcNAc(b1-4)GlcNAc
# Summary of the method: as §1
# [17] = biological target: Gal(b1-4)GlcNAc(b1-2)Man(a1-6)Man(b1-4)GlcNAc(b1-4)GlcNAc
# Summary of the method: as §1
# [18] = biological target: Gal(b1-4)GlcNAc(b1-2)[Gal(b1-4)GlcNAc(b1-4)]Man(a1-3)[Gal(b1-4)GlcNAc(b1-2)[Gal(b1-4)GlcNAc(b1-6)]Man(a1-6)]Man(b1-4)GlcNAc(b1-4)GlcNAc
# Summary of the method: as §1
# [19] = biological target: Gal(b1-4)GlcNAc(b1-3)Gal(b1-4)GlcNAc(b1-2)Man(a1-3)[Gal(b1-4)GlcNAc(b1-3)Gal(b1-4)GlcNAc(b1-2)Man(a1-6)]Man(b1-4)GlcNAc(b1-4)GlcNAc
# Summary of the method: as §1
# [20] = biological target: Gal(b1-4)GlcNAc(b1-3)Gal(b1-4)GlcNAc(b1-2)[Gal(b1-4)GlcNAc(b1-3)Gal(b1-4)GlcNAc(b1-6)]Man(a1-6)[Gal(b1-4)GlcNAc(b1-3)Gal(b1-4)GlcNAc(b1-2)Man(a1-3)]Man(b1-4)GlcNAc(b1-4)GlcNAc
# Summary of the method: as §1
# [21] = biological target: Gal(b1-4)GlcNAc(b1-3)Gal(b1-4)GlcNAc(b1-3)Gal(b1-4)GlcNAc(b1-2)Man(a1-3)[Gal(b1-4)GlcNAc(b1-3)Gal(b1-4)GlcNAc(b1-3)Gal(b1-4)GlcNAc(b1-2)Man(a1-6)]Man(b1-4)GlcNAc(b1-4)[Fuc(a1-6)]GlcNAc
# Summary of the method: as §1
# [22] = biological target: Gal(b1-4)GlcNAc(b1-3)Gal(b1-4)GlcNAc(b1-3)[Gal(b1-4)GlcNAc(b1-3)Gal(b1-4)GlcNAc(b1-6)]GalNAc
# Summary of the method: as §1
# [23] = biological target: Gal(b1-4)GlcNAc(b1-3)[Fuc(a1-3)GlcNAc(b1-6)]Gal(b1-4)Glc
# Summary of the method: as §1
# [24] = biological target: Gal(b1-4)GlcNAc(b1-6)[Gal(b1-3)]GalNAc
# Summary of the method: as §1
# Gal3S(b1-4)Glc = biological target: Gal3S(b1-4)Glc
# Summary of the method: as §1
# [25] = biological target: Gal3S(b1-4)[Fuc(a1-3)]Glc6S
# Summary of the method: as §1
# [26] = biological target: Gal3S(b1-4)[Fuc(a1-3)]GlcNAc6S
# Summary of the method: as §1
# Gal3S6S(b1-4)GlcNAc = biological target: Gal3S6S(b1-4)GlcNAc
# Summary of the method: as §1
binder,measurement,setting,value
B1,glycan array binding signal (z-score),[1],0.178
same,glycan array binding signal (z-score),[2],0.316
same,glycan array binding signal (z-score),[3],0.696
same,glycan array binding signal (z-score),[4],-0.893
same,glycan array binding signal (z-score),[5],-0.671
same,glycan array binding signal (z-score),[6],-1.34
same,glycan array binding signal (z-score),[7],-0.149
same,glycan array binding signal (z-score),[8],0.423
same,glycan array binding signal (z-score),[9],2.63
same,glycan array binding signal (z-score),Gal(a1-6)Glc,-0.988
same,glycan array binding signal (z-score),Gal(b1-2)Gal,0.521
same,glycan array binding signal (z-score),[10],0.308
same,glycan array binding signal (z-score),[11],2.43
same,glycan array binding signal (z-score),[12],-1.13
same,glycan array binding signal (z-score),[13],0.053
same,glycan array binding signal (z-score),[14],-0.488
same,glycan array binding signal (z-score),[15],-0.562
same,glycan array binding signal (z-score),[16],-1.2
same,glycan array binding signal (z-score),[17],-0.469
same,glycan array binding signal (z-score),[18],-0.042
same,glycan array binding signal (z-score),[19],2.96
same,glycan array binding signal (z-score),[20],0.285
same,glycan array binding signal (z-score),[21],1.48
same,glycan array binding signal (z-score),[22],0.945
same,glycan array binding signal (z-score),[23],0.097
same,glycan array binding signal (z-score),[24],-0.072
same,glycan array binding signal (z-score),Gal3S(b1-4)Glc,1.95
same,glycan array binding signal (z-score),[25],3.97
same,glycan array binding signal (z-score),[26],1.22
same,glycan array binding signal (z-score),Gal3S6S(b1-4)GlcNAc,2.56
